Measured values published in PubChem BioAssay AID1159580 (chemical genetic matrix, 2015).
Several values for one entry are separate records, joined by “and”; a condition that tells them apart may be missing. Equal entries are not always repeated. Among all 5,500 compounds or so, about 2,000 (36%) were called active. About 18% were inconclusive and are not listed. No stated cut-off is given here; in the data, active means normalized growth mostly below about 0.91 (no sharp cut-off); inconclusive means no clear call, values can overlap the other calls; inactive means mostly above about 0.92. Some of the results follow.

Assay: chemical genetic growth profiling, strain panel (AID 1159580);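 further: tested at 20 µM; growth read once vehicle control cultures reached saturation at 30 °C; 1 = growth at the plate median or of vehicle wells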
Conditions: S. cerevisiae deletion strains, growth OD

Measured: normalized growth

CN/C(=C\[N+](=O)[O-])NCCSCc1ccc(CN(C)C)o1
inactive: locus YAL021C, strain ccr4, stronger effect = lower value 0.979 | locus YAL026C, strain drs2, stronger effect = lower value 0.99 | locus YAL030W, strain snc1, stronger effect = lower value 1 | locus YAL040C, strain CLN3, stronger effect = lower value 1 | locus YBL061C, strain skt5, stronger effect = lower value 0.974 | locus YBR009C, strain hhf1, stronger effect = lower value 0.998 | locus YBR021W, strain FUR4, stronger effect = lower value 1.04 | locus YBR023C, strain chs3, stronger effect = lower value 0.989 | locus YBR171W, strain sec66, stronger effect = lower value 0.989 | locus YBR229C, strain ROT2, stronger effect = lower value 1.02 | locus YBR231C, strain swc5, stronger effect = lower value 0.977 | locus YBR279W, strain paf1, stronger effect = lower value 0.991 | locus YCL011C, strain gbp2, stronger effect = lower value 0.984 | locus YCL016C, strain dcc1, stronger effect = lower value 0.986 | locus YCL029C, strain bik1, stronger effect = lower value 1 | locus YCL061C, strain MRC1 (second series), stronger effect = lower value 1.01 | locus YCL069W, strain vba3, stronger effect = lower value 0.973 | locus YCR088W, strain abp1, stronger effect = lower value 0.976 | locus YDL005C, strain med2, stronger effect = lower value 0.977 | locus YDL035C, strain GPR1, stronger effect = lower value 1.04 | locus YDL040C, strain nat1, stronger effect = lower value 0.99 | locus YDL074C, strain BRE1, stronger effect = lower value 1.07 | locus YDL101C, strain DUN1, stronger effect = lower value 1.03 | locus YDL134C, strain PPH21, stronger effect = lower value 1.03 | locus YDL185W, strain tfp1, stronger effect = lower value 0.987 | locus YDL192W, strain arf1, stronger effect = lower value 0.989 | locus YDR001C, strain nth1, stronger effect = lower value 0.982 | locus YDR069C, strain doa4, stronger effect = lower value 0.97 | locus YDR101C, strain arx1, stronger effect = lower value 1.01 | locus YDR137W, strain rgp1, stronger effect = lower value 0.975 | locus YDR150W, strain NUM1, stronger effect = lower value 1.02 | locus YDR159W, strain sac3, stronger effect = lower value 0.94 | locus YDR162C, strain NBP2, stronger effect = lower value 1.02 | locus YDR195W, strain ref2 0.943 | locus YDR297W, strain sur2, stronger effect = lower value 0.972 | locus YDR318W, strain mcm21, stronger effect = lower value 0.991 | locus YDR334W, strain swr1, stronger effect = lower value 0.977 | locus YDR335W, strain msn5, stronger effect = lower value 0.998 | locus YDR363W, strain ESC2, stronger effect = lower value 1 | locus YDR388W, stronger effect = lower value 0.995 | locus YDR392W, strain spt3, stronger effect = lower value 0.993 | locus YDR502C, strain sam2, stronger effect = lower value 0.997 | locus YEL003W, strain gim4, stronger effect = lower value 0.992 | locus YEL037C, strain rad23, stronger effect = lower value 0.986 | locus YEL061C, strain CIN8 (second series), stronger effect = lower value 0.977 | locus YEL061C, strain CIN8, stronger effect = lower value 1.01 | locus YER002W, strain NOP16, stronger effect = lower value 0.988 | locus YER015W, strain faa2, stronger effect = lower value 0.995 | locus YER016W, strain bim1, stronger effect = lower value 0.973 | locus YER110C, stronger effect = lower value 1 | locus YER111C, strain swi4, stronger effect = lower value 0.992 | locus YER155C, strain BEM2 (second series), stronger effect = lower value 0.973 | locus YER155C, strain BEM2, stronger effect = lower value 1.01 | locus YER167W, strain BCK2, stronger effect = lower value 1.02 | locus YFR010W, strain ubp6, stronger effect = lower value 0.99 | locus YGL078C, strain dbp3, stronger effect = lower value 0.986 | locus YGL086W, strain mad1, stronger effect = lower value 0.999 | locus YGL167C, strain pmr1, stronger effect = lower value 0.987 | locus YGL173C, strain kem1, stronger effect = lower value 0.989 | locus YGL227W, strain vid30, stronger effect = lower value 0.978 | locus YGL240W, strain doc1, stronger effect = lower value 0.996 | locus YGL248W, strain PDE1, stronger effect = lower value 1.04 | locus YGL253W, strain hxk2, stronger effect = lower value 0.993 | locus YGR078C, strain PAC10, stronger effect = lower value 0.997 | locus YGR135W, strain pre9, stronger effect = lower value 0.98 | locus YGR252W, strain gcn5, stronger effect = lower value 0.984 | locus YHR013C, strain ard1, stronger effect = lower value 0.952 | locus YHR027C, strain rpn1, stronger effect = lower value 1.01 | locus YHR030C, strain SLT2, stronger effect = lower value 1.02 and 0.986 | locus YHR079C, strain IRE1 (second series), stronger effect = lower value 0.982 | locus YHR079C, strain IRE1, stronger effect = lower value 0.999 | locus YHR094C, strain hxt1, stronger effect = lower value 0.983 | locus YHR129C, strain ARP1, stronger effect = lower value 1.02 | locus YHR142W, strain chs7, stronger effect = lower value 0.99 | locus YHR200W, strain rpn10, stronger effect = lower value 0.984 | locus YIL066C, strain RNR3, stronger effect = lower value 1.04 | locus YIL073C, strain SPO22, stronger effect = lower value 0.98 | locus YIL125W, strain kgd1, stronger effect = lower value 0.984 | locus YIR030C, strain dcg1, stronger effect = lower value 0.988 | locus YJL092W, strain hpr5, stronger effect = lower value 0.979 | locus YJL095W, strain BCK1 (second series), stronger effect = lower value 0.995 | locus YJL095W, strain BCK1, stronger effect = lower value 1.05 and 0.995 | locus YJL115W, strain asf1, stronger effect = lower value 0.986 | locus YJL129C, strain trk1, stronger effect = lower value 0.957 | locus YJL134W, strain LCB3, stronger effect = lower value 1.01 | locus YJL154C, strain vps35, stronger effect = lower value 0.973 | locus YJL164C, strain tpk1, stronger effect = lower value 0.996 | locus YJL166W, strain qcr8, stronger effect = lower value 0.985 | locus YJL168C, strain set2, stronger effect = lower value 0.988 | locus YJL187C, strain SWE1 (second series), stronger effect = lower value 1.04 | locus YJL187C, strain SWE1, stronger effect = lower value 0.977 | locus YJR043C, strain POL32, stronger effect = lower value 1.05 | locus YJR066W, strain TOR1, stronger effect = lower value 0.944 | locus YJR075W, strain HOC1, stronger effect = lower value 0.996
